# Screens from PubChem.
# PMP22 txn prim: Cell-based coincidence reporter assay to measure PMP22 gene transcription in S16 Pmp22-F2sN cells - Primary screen. Potency, µM (top dose mostly 57.5 µM), inactives show at the highest dose activity change, negative = inhibition, usual class: inhibitors. actives 2% (n = 43,000). S16 Pmp22-F2sN Schwann cells, FLuc/NLuc coincidence luminescence, 24 h; active = clear falling dose curves in both reporters; inconclusive = both reporters move, but less clearly or upward; inactive = either reporter flat; the % is the NLuc reporter signal; note: potency is the fitted concentration of half-maximal effect; % is set by controls: 0 for no effect and ±100 for the full control effect
#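 Schwann cells carrying the coincidence reporter were exposed to library compounds for 24 h at 37C, then lysed and read for FLuc and, after quenching, NLuc luminescence on a CCD imager.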
# OvCa metastasis: Primary qHTS assay for Inhibitors of ovarian cancer metastasis using an organotypic tumor microenvironment (TME) model | actives 0.1% (n = 46,000) | Potency, µM (top dose mostly 45.8 µM), without a hit: top-dose activity change, negative = inhibition, actives largely listed as inhibitors | SKOV3ip1-GFP adhesion/invasion on 3D omental model, fluorescence | AID 1963576, 2024;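 note: potency is the fitted concentration of half-maximal effect; plate controls were DMSO wells for no effect and tomatine positive control wells for full effect; nearly all actives have a fitted effect of over 65% in size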
#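 Primary human omental fibroblast/mesothelial 3D culture pre-formed 48 h. SKOV3ip1-GFP cells added with compounds (0.36-46 umol/L), incubated 2 h RT/16 h 37 C, fixed; GFP cells quantified at 488/509 nm.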
# p53null 39C tox: qHTS Screen for Compounds that Selectively Target Cancer Cells with p53 Mutations: Cytotoxicity of p53 Null Cells at the Nonpermissive Temperature | H1299 p53-null (neo) cells, 39C, ATPlite viability, 24 h | actives 0.97% (n = 55,000) | AID 904, 2007 | Potency, µM (top dose mostly 46.1 µM), inactives show at the top dose activity, negative = cell killing, usual class: cytotoxic;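 note: potency is the fitted concentration of half-maximal effect; 0% = DMSO only and -100% = full killing by 100 µM tamoxifen; nearly all actives have a fitted effect of over 50% in size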
#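 H1299 lung cancer cells, p53-null (H1299-neo) or expressing p53 A138V (H1299-p53A138V), were plated overnight at 37C, then exposed to compounds at up to 46 uM for 24 hr at 39C. Viability was read by ATP-based luminescence.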
# S16 viability: Cell viability qHTS assay in S16 Pmp22-F2sN cells. actives 0.48% (n = 43,000). AID 1508642, 2021. Potency, µM (highest dose often 57.5 µM), for inactives: at the highest dose activity change, negative = cytotoxicity, usual class: cytotoxic. S16 Pmp22-F2sN Schwann cells (luciferase reporters placed in the Pmp22 gene) viability, CellTiter-Glo, 24 h; note: potency is the fitted concentration of half-maximal effect; % is set by controls: 0 for no effect and ±100 for the full control effect; nearly all actives have a fitted effect of over 65% in size
#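 Seed 500-1,000 S16 Pmp22-F2sN cells per well in phenol-red-free DMEM with 10% heat-inactivated FBS; pin-add 23 nL compound; incubate 24 h at 37C; add CellTiter-Glo, wait 15 min protected from light; read luminescence.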
# mTORC1 inh: Acumen qHTS Assay for Inhibitors of the mTORC1 Signaling Pathway in MEF (Tsc2-/-, p53-/-) Cells: Sytravon; actives 0.78% (n = 44,000); Potency, µM (series often up to 38.3 µM), for the others: at the top dose activity change, negative = inhibition, most hits filed as inhibitors; Tsc2-/- p53-/- MEF, phospho-rpS6 immunofluorescence/PI, 24 h;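 note: potency is the fitted concentration of half-maximal effect; plate controls were DMSO for no effect and rapamycin for full effect; nearly all actives have a fitted effect of over 50% in size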
#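 Read-out: phospho-S6 Alexa-488 intensity over PI intensity per well, scored as % active cells using thresholds from rapamycin (7.5 nM) and DMSO controls. Tsc2-/-, p53-/- MEFs exposed to compound for 24 h; PI cell count recorded as viability.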
# p53null 32C kill: qHTS Screen for Compounds that Selectively Target Cancer Cells with p53 Mutations: Cytotoxicity of p53 Null Cells at the Permissive Temperature. actives 0.62% (n = 55,000). H1299-neo p53 null cells, ATP luminescence, 24 h, 32C. Potency, µM (doses to about 46.1 µM), for the others: at the top dose activity change, negative = cytotoxicity, hits mostly cytotoxic. AID 903, 2007;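 note: potency is the fitted concentration of half-maximal effect; 0% = DMSO only and -100% = full killing by 100 µM tamoxifen; nearly all actives have a fitted effect of over 55% in size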
#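 Cells lacking p53 (H1299-neo) are plated at 600 per well and allowed to settle overnight at 37C. Test compounds (up to 46 uM) are added and held 24 hours at 32C, then ATP is quantified by luminescence.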
# NLuc sat counter: Biochemical NLuc saturation counterscreen for small molecule modulators of PMP22 gene expression - Nano-Glo assay. shares compounds with PMP22 txn prim. Secreted NLuc enzyme (filtered S16 cell medium), Nano-Glo luminescence. Potency, µM (titrated, usually from 57.5 µM), for the others: at the highest dose activity change, negative = inhibition, hits mostly inhibitors. actives 4% (n = 690). AID 1508638, 2021; note: potency is the fitted concentration of half-maximal effect; % is set by controls: 0 for no effect and ±100 for the full control effect
# NLuc Km ctr: Biochemical coelenterazine-based NLuc counterscreen for small molecule modulators of PMP22 gene expression - Km assay | shares compounds with PMP22 txn prim | secreted NLuc enzyme, coelenterazine luminescence, Km conditions | Potency, µM (highest dose often 57.5 µM), for inactives: at the highest dose activity change, negative = inhibition, most hits filed as inhibitors | actives 5% (n = 690); note: potency is the fitted concentration of half-maximal effect; % is set by controls: 0 for no effect and ±100 for the full control effect
# FLuc counter: Biochemical FLuc counterscreen for small molecule modulators of PMP22 gene expression; Potency, µM (series often up to 57.5 µM), for inactives: top-dose activity, negative = inhibition, actives largely listed as inhibitors; 690 tested, under 10 active; purified P. pyralis FLuc, luminescence, 10 min; shares compounds with PMP22 txn prim; note: % of control where 0% means no effect
# Target sequence (P08659 whole entry, looked up): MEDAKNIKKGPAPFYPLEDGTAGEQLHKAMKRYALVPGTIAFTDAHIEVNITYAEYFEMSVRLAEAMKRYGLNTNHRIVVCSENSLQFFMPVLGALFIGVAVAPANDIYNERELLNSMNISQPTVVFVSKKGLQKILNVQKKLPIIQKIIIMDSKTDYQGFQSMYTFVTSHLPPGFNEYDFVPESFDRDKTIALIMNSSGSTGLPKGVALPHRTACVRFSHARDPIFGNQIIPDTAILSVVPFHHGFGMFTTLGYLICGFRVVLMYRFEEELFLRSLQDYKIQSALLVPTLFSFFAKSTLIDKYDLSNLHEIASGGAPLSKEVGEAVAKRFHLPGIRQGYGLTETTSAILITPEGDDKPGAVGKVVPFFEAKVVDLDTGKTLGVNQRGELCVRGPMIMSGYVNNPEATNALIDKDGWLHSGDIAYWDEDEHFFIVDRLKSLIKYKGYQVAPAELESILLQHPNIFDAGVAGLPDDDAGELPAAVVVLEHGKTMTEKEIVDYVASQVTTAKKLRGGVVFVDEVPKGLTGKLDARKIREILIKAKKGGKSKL
# S16 viab conf: Cell viability qHTS assay in S16 Pmp22-F2sN cells - Confirmatory screen; S16 Schwann cells viability, CellTiter-Glo ATP luminescence, 24 h; actives 7% (n = 690); AID 1508641, 2021; shares compounds with PMP22 txn prim; Potency, µM (series often up to 57.5 µM), for the others: at the highest dose activity change, negative = viability loss, most hits filed as cytotoxic; note: potency is the fitted concentration of half-maximal effect; % is set by controls: 0 for no effect and ±100 for the full control effect
# PMP22 txn conf: Cell-based coincidence reporter assay to measure PMP22 gene transcription in S16 Pmp22-F2sN cells - Confirmatory screen | actives 22% (n = 690) | S16 Schwann cells Pmp22-F2sN, dual luciferase, 24 h | Potency, µM (doses to about 57.5 µM), without a hit: at the top dose activity change, negative = inhibition, usual class: inhibitors | shares compounds with PMP22 txn prim; active = clear falling dose curves in both reporters; inconclusive = both reporters move, but less clearly or upward; inactive = either reporter flat; the % is the FLuc reporter signal; note: potency is the fitted concentration of half-maximal effect
# PMP22 HiBiT cnf: Cell-based HiBiT reporter assay to measure PMP22 protein expression in S16 Pmp22-HiBiT cells - Confirmatory screen | shares compounds with PMP22 txn prim | S16 Schwann cells Pmp22-HiBiT, luminescence, 48 h | Potency, µM (series often up to 27.9 µM), for inactives: at the top dose activity change, negative = inhibition, usual class: inhibitors | 95 tested, under 10 active | AID 1508647, 2021
# Target sequence (P25094 whole entry, looked up): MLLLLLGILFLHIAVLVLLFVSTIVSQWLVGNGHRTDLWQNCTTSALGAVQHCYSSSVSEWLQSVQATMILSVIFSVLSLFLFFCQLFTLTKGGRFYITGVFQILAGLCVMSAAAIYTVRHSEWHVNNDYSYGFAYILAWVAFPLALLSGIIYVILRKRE
# * marks the source's active call; other numbers are inactive results; i = inactive; ? = inconclusive; nt = no result given. A selection: hits, their analogues and other compounds. The true share with any hit is near 3%. Unless noted, calls come from the whole dose curve; as a rule, active = well fitted curve in the direction sought with a large enough effect; inconclusive = small, poorly fitted or top-dose-only effect, or another doubt; inactive = no such curve, though single readings can be large; an effect the other way counts as inactive or inconclusive.
SMILES,PMP22 txn prim,OvCa metastasis,p53null 39C tox,S16 viability,mTORC1 inh,p53null 32C kill,NLuc sat counter,NLuc Km ctr,FLuc counter,S16 viab conf,PMP22 txn conf,others
CCCn1c(=N)c(C(=O)NC(C)c2ccccc2)cc2c(=O)n3ccccc3nc21 (stereo unspecified),14µM*,9%,11%,0%,0%,-11%,-10%,-16%,-5%,14%,4.6µM*,PMP22 HiBiT cnf=-17%
Cc1ccccc1OCC(=O)Nc1ccccc1C(=O)OCc1cc(=O)n2nc(C3CC3)sc2n1,2.5µM*,0%,6%,5%,4%,4%,-8%,4%,-1%,-3%,-20%,
N[C@@H](CC(=O)N1CCn2c(nnc2C(F)(F)F)C1)Cc1cc(F)c(F)cc1F,nt,-2%,nt,nt,nt,nt,nt,nt,nt,nt,nt,
CCOC(=O)c1c(NC(=O)c2ccc(S(=O)(=O)N3CCC(C)CC3)cc2)sc2c1CCN(C)C2,18µM*,?,-2%,?,15µM*,-26%,?,?,6%,?,18µM*,
COC(=O)c1c(-c2ccc(Cl)cc2)noc1N1CCN(c2cccc(C)c2C)CC1,?,?,22%,?,-18%,-9%,nt,nt,nt,nt,nt,
O=S(=O)(NCC(c1ccco1)S(=O)(=O)c1cccs1)c1ccc(Cl)cc1 (stereo unspecified),15µM*,-26%,-11%,-14%,18µM*,11%,?,?,-6%,8%,7.6µM*,PMP22 HiBiT cnf=-26%
Cn1c(=O)c(Oc2ccc(F)cc2F)cc2cnc(NC3CCOCC3)nc21,nt,-20%,nt,nt,nt,nt,nt,nt,nt,nt,nt,
COc1ccc(CCN2CCC(CNC(=O)c3cnn(-c4ccccc4)c3C3CCN(C(=O)OC(C)(C)C)CC3)CC2)cc1,?,?,-10%,?,7%,16%,nt,nt,nt,nt,nt,
COc1ccc(OCC(=O)Nc2ccc(-c3nc4cc(C)c(C)cc4o3)cc2)cc1,-3%,-9%,7%,7%,-1%,-9%,nt,nt,nt,nt,nt,
COc1cccc(/C=C(\C#N)c2nc3ccc(C)cc3[nH]2)c1,?,-15%,?,?,?,?,nt,nt,nt,nt,nt,
CCCCNC(=O)CSc1nc2n[nH]c(C)c2c(=N)n1-c1cccc(C)c1,-23%,i,0%,-10%,1%,23%,nt,nt,nt,nt,nt,
COc1cc(NC(=O)c2ccc(-c3ccc(Cl)cc3)o2)cc(OC)c1,nt,-4%,nt,nt,nt,nt,nt,nt,nt,nt,nt,
COc1ccc(Cn2c(SCC(=O)N(C)Cc3ccccc3)nc3ccccc32)cc1,20µM*,-3%,11%,-26%,0%,18%,?,?,?,-11%,-9%,
CC1=Nc2cc(C(=O)NC3CCCC3)ccc2Sc2ccc(C)cc21,7.8µM*,9%,?,2%,?,1%,-10%,4%,-7%,15%,?,
O=C(Nc1ccc2oc(=O)ccc2c1)c1cc2ccccc2o1,nt,nt,-10%,nt,nt,-6%,nt,nt,nt,nt,nt,
Cc1nnc(N2CCCC(C(=O)Nc3ccccc3C(F)(F)F)C2)c2nn(-c3ccccc3)c(C)c12 (stereo unspecified),13µM*,?,-3%,28µM*,-8%,-2%,-19%,-2%,4%,?,?,
COc1ccc(C(=O)/C=C/c2cn(CC(O)CN3CCCCCC3)c3ccccc23)cc1OC (stereo unspecified),?,-15%,?,-20%,-15%,1%,nt,nt,nt,nt,nt,
CC1COC2(CCN(c3nc(=O)c4cc(C(F)(F)F)cc([N+](=O)[O-])c4s3)CC2)O1 (stereo unspecified),nt,-5%,nt,nt,nt,nt,nt,nt,nt,nt,nt,
CC1CCN(c2cc(N3CCN(C)CC3)ccc2NC(=O)c2cc(C#N)c[nH]2)CC1,nt,23%,nt,nt,nt,nt,nt,nt,nt,nt,nt,
Cc1c(CN2CCN(C(=O)C(C)C)CC2)sc2c(N3CCOCC3)nc(-c3cnc(N)nc3)nc12,nt,19%,nt,nt,nt,nt,nt,nt,nt,nt,nt,
Cc1ccc(-n2ncc3c(NC(C)c4ccccc4)ncnc32)cc1 (stereo unspecified),5%,1%,4%,5%,2%,?,nt,nt,nt,nt,nt,
Cc1ccccc1CNC(=O)C(=O)NCC(c1cccs1)S(=O)(=O)c1ccc(Cl)cc1 (stereo unspecified),15µM*,8%,4%,0%,2%,3%,-14%,-17%,4%,10%,-24%,
COc1ccc(-n2c(C)nnc2SCc2nc(-c3ccc(OC)c(OC)c3)no2)cc1,?,i,-7%,-22%,0%,-8%,?,?,-5%,-20%,-41%,
